# From PubChem BioAssay (NCI)
# The panel holds about 83,000 compounds, 20% with a hit somewhere; the sample as a whole holds those more often.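 48-hour exposure, single concentration, 96-well plates; percent growth endpoint where 0 means no net growth. Active: below 10.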 Values without a mark were called inactive.
# Tested on: PC-3 prostate
# Assay: NCI-60 one-dose screen, 48 h (100 = growth as untreated, 0 = no growth, -100 = all killed)
# Details: 10 µM unless noted
row,SMILES,growth
1,COc1ccc(C=Nc2c(C(=O)Nc3cccc(Cl)c3C)sc3nc(C)c(C(=O)/C=C/c4ccc(OC)cc4)cc23)cc1,32.8%
2,CCOC(=O)CNC1=C(Cl)C(=O)N(Cc2ccc(Cl)cc2)C1=O,97.7%
3,COc1ccc(/C=C(\C(=O)NCc2cccnc2)S(=O)(=O)c2ccccc2)cc1OC,36.5%
4,COc1cc2c(c(OC)c1OC)CCC(c1cccc(C(=O)Nc3ccc(Br)cc3)c1)O2 (centres undefined),39.4%
5,Nc1cc(-c2ccc(Cl)cc2)nn1-c1nnc(/C=C/c2ccco2)c(=O)[nH]1,52.6%
6,N#C/C(=C\c1ccc(-c2cccc(Cl)c2)o1)C(=O)Nc1ncc(Cc2ccc(Cl)cc2)s1,39.5%
7,CCOC(=O)c1c(C)nc2c(c1N)C(=O)C(=O)N2Cc1ccc(OC)cc1,47.9%
8,c1csc(-c2cn3nc(-c4c[nH]c5ccccc45)sc3n2)c1,26.5%
9,FC(F)(F)c1[nH]ncc1-c1nc2ccc3[nH]ncc3c2c2c1CCCC2,21%
10,COc1cc(-c2nccc3[nH]c(-c4cccc5[nH]ccc45)nc23)cc(OC)c1OC,11.8%
11,COc1ccc2[nH]cc(-c3nonc3-c3c[nH]c4ccc(Br)cc34)c2c1,39.8%
12,CC(=O)c1c(Nc2cccc(F)c2)[nH]c2c(Cl)cc(Cl)c(Cl)c2c1=O,10.3%
13,CCOC(=O)NC(=S)n1oc(=O)c2ccccc21,98.3%
14,O=S(Nc1ccccc1)c1ccc(Cl)cc1 (centres undefined),89.8%
